The values below come from PubChem BioAssay (NCI).

Several values for one entry are separate records, joined by “and”; a condition that tells them apart may be missing. Equal entries are not always repeated. Compounds without any hit were thinned out: in the full panel of roughly 83,000, 20% have a hit.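 96-well plates, one dose, 48 hours. Percent growth reported; active if below 10.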 Activity calls are given as the source filed them.

Some test systems named below: HCT-15 colon; HT29 colon; SNB-75 CNS; SNB-19 CNS; U251 CNS; PC-3 prostate; SK-MEL-5 melanoma; UACC-62 melanoma; LOX IMVI melanoma; SK-MEL-28 melanoma; SK-MEL-2 melanoma; EKVX NSCLC; SN12C renal; UO-31 renal; TK-10 renal; ACHN renal; CAKI-1 renal; A498 renal; CCRF-CEM leukemia; MOLT-4 leukemia.
Common to all, as to assay: NCI-60 one-dose screen, 48 h (100 = growth as untreated, 0 = no growth, -100 = all killed)
What all share (settings): 10 µM unless noted

With `O=C(O)c1cccc(Br)c1`, the growth in the assay with HCT-15 colon is 108% (inactive) and 102% (inactive); in the assay on HT29 colon, 101% (inactive) and 94.4% (inactive); in the assay on SNB-75 CNS it was 91.5% (inactive) and 99.7% (inactive); with SNB-19 CNS, 108% (inactive) and 105% (inactive); in the assay on U251 CNS, 103% (inactive) and 90.7% (inactive); in the assay with PC-3 prostate, 95% (inactive) and 97.6% (inactive). Besides, the growth is 104% (inactive) and 109% (inactive) in the assay with SK-MEL-5 melanoma; 103% (inactive) and 102% (inactive) with UACC-62 melanoma; 95.8% (inactive) and 99.3% (inactive) in the assay on LOX IMVI melanoma; 112% (inactive) and 115% (inactive) in the assay on SK-MEL-28 melanoma; 105% (inactive) in the assay with SK-MEL-2 melanoma; 105% (inactive) and 101% (inactive) in the assay on EKVX NSCLC. Besides, the growth is 104% (inactive) in the assay with SN12C renal; 68.5% (inactive) and 88.8% (inactive) with UO-31 renal; 108% (inactive) and 93.6% (inactive) in the assay on TK-10 renal; 107% (inactive) and 108% (inactive) in the assay with ACHN renal; 102% (inactive) and 99% (inactive) with CAKI-1 renal; 99.8% (inactive) and 83% (inactive) with A498 renal. The growth with CCRF-CEM leukemia is 99.7% (inactive) and 101% (inactive); in the assay on MOLT-4 leukemia, 85.9% (inactive) and 96.2% (inactive).
Consider `CCOC(=O)c1csc(N)n1`, for which the growth was 101% (inactive) and 100% (inactive) in the assay on HCT-15 colon; 103% (inactive) and 96.8% (inactive) in the assay on HT29 colon; 84.5% (inactive) and 86% (inactive) with SNB-75 CNS; 89.9% (inactive) and 96.8% (inactive) in the assay on SNB-19 CNS; 111% (inactive) and 86.7% (inactive) in the assay on U251 CNS; 95.4% (inactive) and 94.5% (inactive) with PC-3 prostate. Moreover, the growth in the assay with SK-MEL-5 melanoma was 108% (inactive) and 101% (inactive); in the assay on UACC-62 melanoma, 93.3% (inactive) and 94.2% (inactive); in the assay with LOX IMVI melanoma it was 105% (inactive) and 99.1% (inactive); in the assay on SK-MEL-28 melanoma, 98.9% (inactive) and 106% (inactive); with SK-MEL-2 melanoma, 103% (inactive); in the assay on SN12C renal, 100% (inactive) and 105% (inactive). In addition, the growth is 88.5% (inactive) and 91.9% (inactive) in the assay on UO-31 renal; 111% (inactive) and 97.3% (inactive) with TK-10 renal; 102% (inactive) and 104% (inactive) in the assay with ACHN renal; 66.6% (inactive) in the assay with CAKI-1 renal; 93.5% (inactive) with A498 renal; 91% (inactive) and 98.5% (inactive) with CCRF-CEM leukemia. The growth with MOLT-4 leukemia was 79.3% (inactive) and 106% (inactive).
As for `CCN(CC)C(=S)SCCO`, the growth in the assay with HCT-15 colon is 107% (inactive); with HT29 colon, 99.8% (inactive); with SNB-75 CNS, 89.4% (inactive); in the assay on SNB-19 CNS, 104% (inactive); with U251 CNS, 98.2% (inactive); in the assay on PC-3 prostate, 103% (inactive). Moreover, the growth was 99.7% (inactive) in the assay on SK-MEL-5 melanoma; 107% (inactive) with UACC-62 melanoma; 97% (inactive) with LOX IMVI melanoma; 112% (inactive) in the assay on SK-MEL-28 melanoma; 105% (inactive) in the assay with SK-MEL-2 melanoma; 106% (inactive) with EKVX NSCLC. Besides, the growth in the assay on SN12C renal was 105% (inactive); in the assay with UO-31 renal, 93.8% (inactive); in the assay on TK-10 renal, 86% (inactive); in the assay with CAKI-1 renal it was 107% (inactive); with A498 renal, 75.6% (inactive); in the assay on CCRF-CEM leukemia it was 100% (inactive). Besides, the growth in the assay on MOLT-4 leukemia is 96.6% (inactive).
On to `CCNCc1ccccc1`, for which the growth was 112% (inactive) with HCT-15 colon; 98.8% (inactive) with HT29 colon; 102% (inactive) in the assay on SNB-75 CNS; 109% (inactive) with SNB-19 CNS; 101% (inactive) in the assay on U251 CNS; 103% (inactive) with PC-3 prostate. Further, the growth is 108% (inactive) in the assay with SK-MEL-5 melanoma; 100% (inactive) in the assay on UACC-62 melanoma; 97.8% (inactive) in the assay with LOX IMVI melanoma; 96.9% (inactive) in the assay with SK-MEL-28 melanoma; 111% (inactive) in the assay with SK-MEL-2 melanoma; 104% (inactive) with SN12C renal. For the same compound, the growth in the assay on UO-31 renal is 86.7% (inactive); with TK-10 renal, 100% (inactive); in the assay with ACHN renal it was 110% (inactive); in the assay on CAKI-1 renal it was 101% (inactive); with A498 renal it was 97.4% (inactive); in the assay on CCRF-CEM leukemia, 121% (inactive). Moreover, the growth in the assay on MOLT-4 leukemia was 103% (inactive).
For the compound `CCN(CC)Cc1cc2[nH]c3c4ccc(Cl)cc4ncc3c2cc1OC`, the growth with HCT-15 colon was 45.9% (inactive) and 16.8% (inactive); with HT29 colon, 10.2% (inactive) and 9.65% (active); with SNB-75 CNS, 74.9% (inactive) and 84.7% (inactive); in the assay with SNB-19 CNS it was 104% (inactive) and 103% (inactive); in the assay with U251 CNS it was 3.79% (active) and 64.8% (inactive); in the assay with PC-3 prostate, 52.4% (inactive) and 70% (inactive). For the same compound, the growth with SK-MEL-5 melanoma was -97.7% (active); in the assay with UACC-62 melanoma, 35% (inactive) and 110% (inactive); with LOX IMVI melanoma, -71.8% (active) and -38.7% (active); in the assay on SK-MEL-28 melanoma it was -90% (active) and 115% (inactive); with SK-MEL-2 melanoma, 160% (inactive) and 97.9% (inactive); in the assay on SN12C renal, 72.9% (inactive) and 78.8% (inactive). The growth in the assay with UO-31 renal is 110% (inactive) and 66.2% (inactive); in the assay with TK-10 renal, 123% (inactive) and 89.8% (inactive); in the assay with ACHN renal it was 83.7% (inactive) and 73.4% (inactive); in the assay on CAKI-1 renal, 31.9% (inactive) and 81.3% (inactive); in the assay with A498 renal, 146% (inactive) and 106% (inactive); in the assay with CCRF-CEM leukemia it was -21.5% (active) and 61% (inactive). Further, in the assay on MOLT-4 leukemia, the growth is 40.4% (inactive).
As to `O=C(O)c1ccc2c3ccc(C(=O)O)c4c(C(=O)O)ccc(c5ccc(C(=O)O)c1c25)c43`, the growth with HCT-15 colon is 108% (inactive); in the assay on HT29 colon, 111% (inactive); with SNB-75 CNS, 85.4% (inactive); in the assay with SNB-19 CNS, 96.8% (inactive); with U251 CNS, 106% (inactive); with PC-3 prostate, 101% (inactive). Also, the growth with SK-MEL-5 melanoma was 102% (inactive); in the assay on UACC-62 melanoma it was 90.9% (inactive); in the assay with LOX IMVI melanoma it was 92.7% (inactive); in the assay on SK-MEL-28 melanoma, 112% (inactive); in the assay with SK-MEL-2 melanoma, 91.3% (inactive); with SN12C renal it was 101% (inactive). The growth was 85.8% (inactive) in the assay with UO-31 renal; 117% (inactive) in the assay with TK-10 renal; 80% (inactive) in the assay on CAKI-1 renal; 108% (inactive) in the assay with A498 renal; 111% (inactive) with CCRF-CEM leukemia; 106% (inactive) with MOLT-4 leukemia.
